The source of these data is PubChem BioAssay (Tox21).

A number with no mark means an inactive call. Records with an inconclusive call do not appear. Activity calls are given as the source filed them. Calls come from the whole dose curve.

The target in experiment [1] is Acetylcholinesterase (Homo sapiens) (UniProt P22303). In words: Acetylcholinesterase (AChE) small molecule antagonists: colormetric cell-based qHTS assay (AID 1347395). Note: nearly all actives have a fitted effect of over 30% in size. In outline: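 Colorimetric read-out: DTNB detects thiocholine released when cellular AChE in SH-SY5Y cells hydrolyses acetylthiocholine. Cells attached overnight, received compound for 30 min at 37 C, then substrate mix for 90 min at 37 C.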
Chain of Acetylcholinesterase (Homo sapiens) (P22303 whole entry, looked up): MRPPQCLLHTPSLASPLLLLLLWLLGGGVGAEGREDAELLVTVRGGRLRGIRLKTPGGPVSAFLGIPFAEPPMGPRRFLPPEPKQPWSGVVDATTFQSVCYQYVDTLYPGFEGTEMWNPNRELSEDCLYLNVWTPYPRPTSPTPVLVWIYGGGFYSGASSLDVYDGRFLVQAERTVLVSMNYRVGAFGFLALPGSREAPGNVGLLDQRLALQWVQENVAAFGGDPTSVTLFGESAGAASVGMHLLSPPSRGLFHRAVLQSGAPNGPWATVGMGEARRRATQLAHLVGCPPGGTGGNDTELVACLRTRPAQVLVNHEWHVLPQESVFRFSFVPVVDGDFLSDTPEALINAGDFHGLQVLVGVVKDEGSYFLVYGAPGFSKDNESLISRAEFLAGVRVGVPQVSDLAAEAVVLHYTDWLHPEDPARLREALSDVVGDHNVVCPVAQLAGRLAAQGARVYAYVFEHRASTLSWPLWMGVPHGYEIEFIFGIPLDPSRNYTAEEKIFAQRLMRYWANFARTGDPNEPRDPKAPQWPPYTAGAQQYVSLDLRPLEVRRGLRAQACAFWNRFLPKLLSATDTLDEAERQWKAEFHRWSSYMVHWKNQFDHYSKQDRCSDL
(In qHTS, concentration-response curves come from the screen itself.)

For experiment [2] the target is unchanged. In words: Acetylcholinesterase (AChE) small molecule antagonists: enzyme-based qHTS assay (AID 1347397). Note: nearly all actives have a fitted effect of over 55% in size. Note: potency is the fitted concentration of half-maximal effect. The note with it: Potency: AChE enzyme activity inhibition; outcome: AChE enzyme activity inhibition. In outline: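 Human recombinant acetylcholinesterase; substrate acetylthiocholine; thiocholine quantified with DTNB (colorimetric). Compound preincubation 30 min RT; reaction 10 min RT.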

The target is the same in experiment [3]. Description: Acetylcholinesterase (AChE) small molecule antagonists: fluorescence cell-based qHTS assay (AID 1347398). Note: nearly all actives have a fitted effect of over 50% in size. The note with it: Potency: AChE activity; outcome: AChE activity. The method, boiled down:
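Thiocholine generated from acetylthiocholine by SH-SY5Y cell AChE is detected with Thiolite Green (Ex/Em 490/520 nm) after 40 min at room temperature, following 30 min compound pretreatment at 37 C.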

The target is the same in experiment [4]. Description: Acetylcholinesterase (AChE) small molecule antagonists: enzyme-based qHTS assay with human liver microsomes (AID 1347399). Note: nearly all actives have a fitted effect of over 60% in size. The note with it: Potency: qHTS inhibition; outcome: qHTS inhibition. The method, boiled down:
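Recombinant human AChE (50 mU/mL in the enzyme mix) and human liver microsomes (0.25 mg/mL final) were preincubated with compound and NADPH (0.25 mg/mL final) for 30 min at 37 C. Acetylthiocholine/DTNB was then added; thiocholine was read colorimetrically after 10 min at room temperature.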
% is set by controls: 0 for no effect and ±100 for the full control effect.

Consider `COC(=O)c1ccc(C)cc1C1=NC(C)(C(C)C)C(=O)N1` (stereo not given), for which the Potency entry in experiment [1], in experiment [2], in experiment [3] and in experiment [4] was “inactive” in each case.
With `CCn1cc(C(=O)O)c(=O)c2cnc(N3CCNCC3)nc21`, the Potency result in experiment [1], in experiment [2], in experiment [3] and in experiment [4] was “inactive” in each case.
Turning to `CC(=O)Nc1ccc(N)cc1`, the Potency result in experiment [1], in experiment [2], in experiment [3] and in experiment [4] was “inactive” in each case.
`NC(=O)N1C(=O)C(C(=O)c2cc(Cl)cs2)c2cc(F)c(Cl)cc21` (stereo not given): the Potency result in experiment [1], in experiment [2], in experiment [3] and in experiment [4] was “inactive” in each case.
For `Cc1cc(O)c(C(C)(C)C)cc1Sc1cc(C(C)(C)C)c(O)cc1C`, the Potency result in experiment [1], in experiment [3] and in experiment [4] was “inactive” in each case. Further, in experiment [2], the Potency is 28.2 µM (active).
Regarding `CN1C(CSCC(F)(F)F)Nc2cc(Cl)c(S(N)(=O)=O)cc2S1(=O)=O` (stereo not given), the Potency entry in experiment [1], in experiment [2], in experiment [3] and in experiment [4] was “inactive” throughout.
`C=CCCCCCCCCC(=O)OCC`: the Potency entry in experiment [1], in experiment [2], in experiment [3] and in experiment [4] was “inactive” in each case.
On to `C=CC(=O)NC(C)C`, for which the Potency result in experiment [1], in experiment [2], in experiment [3] and in experiment [4] was “inactive” throughout.
Regarding `CC1(C)CCC[C@]2(C)[C@H]3CC(=O)O[C@]3(C)CC[C@@H]12`, the Potency entry in experiment [1], in experiment [2], in experiment [3] and in experiment [4] was “inactive” in each case.
Take `CN(C)Cc1ccccc1O`: the Potency result in experiment [1], in experiment [2], in experiment [3] and in experiment [4] was “inactive” in each case.
For the compound `CC(CO)(CO)C(=O)O`, the Potency result in experiment [1], in experiment [2], in experiment [3] and in experiment [4] was “inactive” throughout.
As to `C=CC(=O)OCCCCCCCC`, the Potency entry in experiment [1], in experiment [2], in experiment [3] and in experiment [4] was “inactive” each time.
Regarding `CCCCOCCO`, the Potency result in experiment [1], in experiment [2], in experiment [3] and in experiment [4] was “inactive” each time.
Turning to `Cc1cc(O)c(C(C)C)cc1Cl`, the Potency result in experiment [1], in experiment [2], in experiment [3] and in experiment [4] was “inactive” each time.
For the compound `CCCCNC(=O)NCCCC`, the Potency result in experiment [1], in experiment [2], in experiment [3] and in experiment [4] was “inactive” throughout.
Take `C[C@]12CC[C@@H]3c4ccc(O)cc4CC[C@H]3[C@@H]1CC[C@@H]2OC(=O)CCC1CCCC1`: the Potency result in experiment [1], in experiment [2], in experiment [3] and in experiment [4] was “inactive” throughout.
Turning to `CCC(Cl)CC(Cl)C(Cl)C(Cl)C(Cl)C(C)Cl` (stereo not given), the activity, negative = inhibition in experiment [1] was -0.388% [at 23.6 µM]. Besides, the activity change, negative = inhibition in experiment [2] was -3.68% [at 23.6 µM]; in experiment [3], 0.856% [at 23.8 µM]; in experiment [4] it was 0.639% [at 23.6 µM].
Regarding `CCc1cc(Cl)c(OC)c(C(=O)NC[C@@H]2CCCN2CC)c1O`, the Potency entry in experiment [1], in experiment [2], in experiment [3] and in experiment [4] was “inactive” throughout.
With `CCCNC(=O)NS(=O)(=O)c1ccc(Cl)cc1`, the Potency result in experiment [1], in experiment [2], in experiment [3] and in experiment [4] was “inactive” throughout.
For the compound `CCCCCC/C=C/C=O`, the Potency entry in experiment [1], in experiment [2], in experiment [3] and in experiment [4] was “inactive” each time.
On to `CC(C)(C)C(=O)C(=O)O`, for which the Potency entry in experiment [1], in experiment [2], in experiment [3] and in experiment [4] was “inactive” in each case.
As for `CCOC(=O)[C@H](CCc1ccccc1)N[C@@H](C)C(=O)N1C(=O)N(C)C[C@H]1C(=O)O`, the Potency entry in experiment [1], in experiment [2], in experiment [3] and in experiment [4] was “inactive” each time.
Consider `ClC/C=C\CCl`, for which the Potency entry in experiment [1], in experiment [2], in experiment [3] and in experiment [4] was “inactive” in each case.
As for `C=CCNCC=C`, the Potency result in experiment [1], in experiment [2], in experiment [3] and in experiment [4] was “inactive” in each case.
Turning to `c1cnc(N2CCN(Cc3ccc4c(c3)OCO4)CC2)nc1`, the Potency result in experiment [1], in experiment [2], in experiment [3] and in experiment [4] was “inactive” each time.
With `Cc1ncc(CSSCc2cnc(C)c(O)c2CO)c(CO)c1O`, the Potency entry in experiment [1], in experiment [2], in experiment [3] and in experiment [4] was “inactive” throughout.
Turning to `CC(=O)/C=C/C1C(C)=CCCC1(C)C` (stereo not given), the Potency result in experiment [1], in experiment [2], in experiment [3] and in experiment [4] was “inactive” throughout.
As to `CN1C(CCl)Nc2cc(Cl)c(S(N)(=O)=O)cc2S1(=O)=O` (stereo not given), the Potency result in experiment [1], in experiment [2], in experiment [3] and in experiment [4] was “inactive” each time.
For `CCCCC(CC)COC(=O)COc1ccc(Cl)cc1C` (stereo not given), the Potency entry in experiment [1], in experiment [2], in experiment [3] and in experiment [4] was “inactive” each time.
As for `NS(=O)(=O)c1cc(-c2nn[nH]n2)c(NCc2cccs2)cc1Cl`, the Potency result in experiment [1], in experiment [2], in experiment [3] and in experiment [4] was “inactive” in each case.
As to `O=[N+]([O-])c1ccc(O)c2ncccc12`, the Potency result in experiment [1], in experiment [2], in experiment [3] and in experiment [4] was “inactive” each time.
`CC1(C)S[C@@H]2[C@H](NC(=O)C(C(=O)O)c3ccccc3)C(=O)N2[C@H]1C(=O)O` (stereo not given in full): the Potency entry in experiment [1], in experiment [2], in experiment [3] and in experiment [4] was “inactive” throughout.
Regarding `C/C=C/C=C/CCCCCCCO`, the Potency entry in experiment [1], in experiment [2], in experiment [3] and in experiment [4] was “inactive” in each case.
For the compound `COCCOCCOC`, the Potency result in experiment [1], in experiment [2], in experiment [3] and in experiment [4] was “inactive” in each case.
With `Sc1nc(S)nc(S)n1`, the Potency entry in experiment [1], in experiment [2], in experiment [3] and in experiment [4] was “inactive” in each case.
`CCCC(O)C(O)CO` (stereo not given): the Potency entry in experiment [1], in experiment [2], in experiment [3] and in experiment [4] was “inactive” in each case.
For the compound `NC(N)=Nc1nc(CSCC/C(N)=N/S(N)(=O)=O)cs1`, the Potency entry in experiment [1], in experiment [2], in experiment [3] and in experiment [4] was “inactive” throughout.
On to `CO/N=C(\C(=O)O)c1csc(NC(=O)CCl)n1`, for which the Potency result in experiment [1], in experiment [2], in experiment [3] and in experiment [4] was “inactive” in each case.
For the compound `C=C1[C@H]2CC[C@@H]3[C@H]2C(C)(C)CCC[C@]13C`, the Potency result in experiment [1], in experiment [2], in experiment [3] and in experiment [4] was “inactive” in each case.
For `CCc1ccccc1CC`, the Potency entry in experiment [1], in experiment [2], in experiment [3] and in experiment [4] was “inactive” in each case.
For `CCCCC(CC)COP(=O)(OCC(CC)CCCC)OCC(CC)CCCC` (stereo not given), the Potency result in experiment [1], in experiment [2], in experiment [3] and in experiment [4] was “inactive” each time.
As to `Cc1ccc(C)c(C)c1`, the Potency result in experiment [1], in experiment [2], in experiment [3] and in experiment [4] was “inactive” in each case.
With `CC(C)CCCC(C)CCCC(C)CCCCC(C)CCCC(C)CCCC(C)C` (stereo not given), the Potency result in experiment [1], in experiment [2], in experiment [3] and in experiment [4] was “inactive” in each case.
Regarding `CC1CCCCC1`, the Potency entry in experiment [1], in experiment [2], in experiment [3] and in experiment [4] was “inactive” in each case.
Consider `CC(=O)Nc1ccc(N=Nc2cc(C)ccc2O)cc1`, for which the Potency result in experiment [1], in experiment [3] and in experiment [4] was “inactive” each time. Moreover, the Potency in experiment [2] is 22.4 µM (active).
Consider `C/C=C(\C)C(=O)OC/C=C(\C)CCC=C(C)C`, for which the Potency result in experiment [1], in experiment [2], in experiment [3] and in experiment [4] was “inactive” in each case.
Consider `Clc1cccc(Cl)n1`, for which the Potency entry in experiment [1], in experiment [2], in experiment [3] and in experiment [4] was “inactive” throughout.
For `CO[Si](CCCNCCN)(OC)OC`, the Potency entry in experiment [1], in experiment [2], in experiment [3] and in experiment [4] was “inactive” each time.
`O=C=NCc1cccc(CN=C=O)c1`: the activity, negative = inhibition in experiment [1] is -0.545% [at 23.6 µM]. The activity change, negative = inhibition in experiment [2] was 0.393% [at 23.6 µM]; in experiment [3] it was -0.0492% [at 23.8 µM]; in experiment [4] it was 0.648% [at 23.6 µM].
In the case of `O=S(=O)(O)CCO`, the Potency result in experiment [1], in experiment [2], in experiment [3] and in experiment [4] was “inactive” in each case.
As for `C=CC(=O)OCCOCCOCC`, the Potency entry in experiment [1], in experiment [2], in experiment [3] and in experiment [4] was “inactive” throughout.
As for `Cc1cccc(N)n1`, the Potency entry in experiment [1], in experiment [2], in experiment [3] and in experiment [4] was “inactive” throughout.
Take `Nc1c(Cl)cc(Cl)cc1[N+](=O)[O-]`: the Potency entry in experiment [1], in experiment [2], in experiment [3] and in experiment [4] was “inactive” each time.
For the compound `N#Cc1nc(Cl)c(Cl)c(Cl)c1Cl`, the Potency result in experiment [1], in experiment [2], in experiment [3] and in experiment [4] was “inactive” each time.
`O=C1c2ccccc2C(=O)C1c1ccc(Br)cc1`: the Potency entry in experiment [1], in experiment [2], in experiment [3] and in experiment [4] was “inactive” each time.
On to `O=C(O)CNCC(=O)O`, for which, in experiment [1], the activity, negative = inhibition was 1.88% [at 10.5 µM]. For the same compound, the activity change, negative = inhibition in experiment [2] is -0.541% [at 10.5 µM]; in experiment [3] it was -0.972% [at 10.5 µM]; in experiment [4], -0.995% [at 10.5 µM].
Consider `O=C1CCCc2ccccc21`, for which the Potency result in experiment [1], in experiment [2], in experiment [3] and in experiment [4] was “inactive” each time.
For `O=c1[nH]c(=O)n([C@H]2C[C@H](O)[C@@H](CO)O2)cc1C(F)(F)F`, the Potency entry in experiment [1], in experiment [2], in experiment [3] and in experiment [4] was “inactive” in each case.
Consider `CC(=O)Nc1ccc(S(=O)(=O)Nc2ccc([N+](=O)[O-])cc2)cc1`, for which the Potency entry in experiment [1], in experiment [2], in experiment [3] and in experiment [4] was “inactive” each time.
For `Cc1c(NC(=O)c2cccnc2)c(=O)n(-c2ccccc2)n1C`, the Potency entry in experiment [1], in experiment [2], in experiment [3] and in experiment [4] was “inactive” throughout.
